IL-1B inflam inh: qHTS for Inhibitors of Inflammasome Signaling: IL-1-beta AlphaLISA Primary Screen | THP-1 LPS/ATP IL-1B secretion, AlphaLISA, 16 h; hits give low values | activity change, % at 57.5 µM | 360,000 compounds, 4.7% hits | AID 743279, 2014; in the data active = activity change below about -50%; inconclusive = mostly about -30% to -49%
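Secreted IL-1B measured by AlphaLISA bead assay after 16 h compound exposure of THP-1 cells; compounds (final up to 57.5 uM) added 1 h before LPS (250 ng/mL) and ATP (1.25 mM) stimulation; lower signal means less secretion.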
ELG1 repair inh: qHTS screen for small molecules that inhibit ELG1-dependent DNA repair in human embryonic kidney (HEK293T) cells expressing luciferase-tagged ELG1; AID 504467, 2011; 330,000 compounds, 2.3% hits; Potency, µM (top dose mostly 46.1 µM), for the others: top-dose activity change, negative = inhibition, hits mostly inhibitors; HEK293T ELG1-luciferase reporter, luminescence, 16 h; DNA damage induced by 5-fluorouridine; note: potency is the fitted concentration of half-maximal effect; nearly all actives have a fitted effect of over 55% in size
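Cells (2,000 per well) received 5-fluorouridine plus test compound or DMSO and were incubated 16 hr at 37 °C, 5% CO2. Luciferase activity was read by luminescence 30 min after ONE-Glo addition; signal suppression marked inhibition of damage-induced ELG1 function.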
HT1080-NT tox: qHTS for induction of synthetic lethality in tumor cells producing 2HG: qHTS for the HT-1080-NT fibrosarcoma cell line. HT-1080-NT fibrosarcoma viability, CellTiter-Glo ATP luminescence, 48 h. Potency, µM (highest dose often 46.1 µM), inactives show at the top dose activity, negative = less viability, hits mostly cytotoxic. 360,000 compounds, 1.6% hits;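 note: NT is the 2HG producing partner of a matched IDH1 knockdown line; potency is the fitted concentration of half-maximal effect; 0% = DMSO-treated cells and -100% = media-only wells without cells; nearly all actives have a fitted effect of over 55% in size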
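Luminescent CellTiter-Glo readout after 48 hours of compound exposure at 37 degrees C defined viability of HT-1080-NT cells. Activity was normalized to DMSO wells and cell-free media wells; concentration-response curves were fitted and assigned curve classes.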
DT40 TDP1 CPT: qHTS for Inhibitors of human tyrosyl-DNA phosphodiesterase 1 (TDP1): qHTS in cells in presence of CPT; chicken DT40 Tdp1-/-;hTDP1 cells + 20 nM CPT, ATP luminescence, 48 h; Potency, µM (doses to about 46.2 µM), without a hit: at the highest dose activity change, negative = growth inhibition, usual class: inhibitors; 420,000 compounds, 12% hits; AID 686979, 2013; note: potency is the fitted concentration of half-maximal effect; nearly all actives have a fitted effect of over 55% in size
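Chicken DT40 Tdp1-/- cells complemented with human TDP1, 400 cells/well, exposed to compounds plus 20 nM camptothecin for at least 48 h at 37 C; viability read as ATP content by CellTiter-Glo luminescence.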
HT1080 IDH1KD tx: qHTS for induction of synthetic lethality in tumor cells producing 2HG: qHTS for the HT-1080-IDH1KD cell line; HT-1080 IDH1 knockdown viability, ATP luminescence, 48 h; Potency, µM (top dose mostly 46.1 µM), for inactives: at the highest dose activity, negative = toxicity, most hits filed as cytotoxic; 360,000 compounds, 2% hits;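 note: potency is the fitted concentration of half-maximal effect; 0% = DMSO wells and -100% = cell-free medium wells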
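Using the IDH1-knockdown HT-1080 line run in the same batch and compound series as the NT line, viability after 48 h at 37 °C was determined by CellTiter-Glo luminescence and expressed as % activity.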
TDP1 cell noCPT: qHTS for Inhibitors of human tyrosyl-DNA phosphodiesterase 1 (TDP1): qHTS in cells in absence of CPT; DT40 Tdp1-/- hTDP1 cells, no CPT, ATP luminescence, 48 h; Potency, µM (series often up to 46.2 µM), for inactives: top-dose activity change, negative = growth inhibition, actives largely listed as inhibitors; 420,000 compounds, 15% hits; AID 686978, 2013; note: potency is the fitted concentration of half-maximal effect; nearly all actives have a fitted effect of over 55% in size
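No-CPT arm: Tdp1-/-;hTDP1 DT40 cells (400/well) plus compounds, incubated ≥48 hr at 37 °C. Readout CellTiter-Glo luminescence.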
* marks the source's active call; other numbers are inactive results; u = inconclusive; x = no result given; [ ] = another dose, or the depositor's remark. Hits are enriched below; roughly 19% of the tested compounds scored in any of these assays. Unless noted, calls come from the whole dose curve; as a rule, active = well fitted curve in the direction sought with a large enough effect; inconclusive = small, poorly fitted or top-dose-only effect, or another doubt; inactive = no such curve, though single readings can be large; an effect the other way counts as inactive or inconclusive. Unless noted, % is set by controls: 0 for no effect and ±100 for the full control effect.

SMILES	IL-1B inflam inh	ELG1 repair inh	HT1080-NT tox	DT40 TDP1 CPT	HT1080 IDH1KD tx	TDP1 cell noCPT
COc1ccc(C=Cc2ccc3ccccc3n2)c(OC)c1	-12	x	-29%	-28%	u	23µM*
CCNCC(=O)N1c2ccccc2CCc2ccc(NC(=O)OCC)cc21	-69*	-4%	1%	u	-9%	u
Clc1ccccc1-c1cncnc1NCc1cccs1	x	x	x	-7%	x	-3%
COc1ccccc1/C=N/NC(=O)c1ccc(NC(=O)c2cccc([N+](=O)[O-])c2)cc1	x	9%	x	x	x	x
O=C(Nc1ccc2c(c1)OCCO2)C(c1ccncc1)n1c(=O)c(-c2cc3ccccc3[nH]2)nc2ccccc21 (stereo unspecified)	-19	x	u	u	u	u
COC(=O)N/N=C(\C)c1ccc(C)c([N+](=O)[O-])c1	-4	u	20%	-12%	15%	u
COc1ccc([C@@H]2CC=C(C(=O)O)[C@H](c3ccc(F)cc3)N2S(=O)(=O)c2ccccc2C)cc1	33	5%	1%	-1%	3%	4%
O=C(c1cc(-c2ccco2)nc2ccccc12)N1CCN(c2ccc(F)cc2)CC1	-9	u	-4%	21µM*	1%	13µM*
COc1ccc(NC(=O)CC2CCCCC2)cc1OC	15	u	-3%	-20%	-2%	-21%
Cc1noc(C)c1COc1ccccc1C(=O)N1CCN(S(=O)(=O)c2ccccc2C(F)(F)F)CC1	0	-11%	0%	u	-2%	u
CNc1nc(N)c([N+](=O)[O-])c(NC2CCCCC2)n1	52	0%	0%	-4%	-2%	u
COc1cc(C(=O)OCC(=O)N2CCC(Cc3ccccc3)CC2)cc(OC)c1OC	-15	u	5%	u	8%	16µM*
O=C(c1ccc(N2CCN(C(=O)c3cccc(F)c3)CC2)cc1)c1cccc(F)c1	u	u	-29%	16µM*	-17%	u
O=C1NC(Cc2ccccc2)c2nc3cc(F)ccc3c(=O)n2-c2ncccc21 (stereo unspecified)	-23	x	-6%	-5%	-9%	-9%
CCc1ccc(NC(=O)C2CCN(S(=O)(=O)c3ccc4[nH]c(=O)ccc4c3)CC2)cc1	-9	15%	-6%	-20%	-14%	-12%
O=C(c1ccc2c(c1)N(Cc1ccccc1)C(=O)c1ccccc1S2(=O)=O)N1CCN(Cc2ccccc2)CC1	x	x	x	10µM*	x	7.3µM*
CN(C)CCN(C)Cc1ccccc1Sc1cccc2ccccc12	-105*	-20%	u	9.2µM*	u	8.2µM*
COC(=O)C(NC(=O)c1ccccc1C)(Nc1ncc(S(=O)(=O)c2ccc([N+](=O)[O-])cc2)s1)C(F)(F)F (stereo unspecified)	-23	u	u	u	u	u
O=C(NC1CCC(O)CC1)c1ccc(-c2ccc(Cl)cc2)o1 (stereo unspecified)	-62*	u	-2%	u	0%	u
CC(C)CNC(=O)CN1c2cccc3cccc(c23)S1(=O)=O	0	11%	u	-13%	1%	-2%
COc1cc2c(cc1OC)/C(=C/C(=O)c1cccc([N+](=O)[O-])c1)NCC2	-60*	u	1%	u	-11%	u
CC(=O)N1CCCc2cc(S(=O)(=O)N3CCCC(C(=O)Nc4cccc(C)c4)C3)ccc21 (stereo unspecified)	-17	-8%	3%	-28%	-14%	-18%
COc1ccc(C(=O)Cn2nnc(-c3ccccc3NC(=O)C3CC3)n2)cc1	-1	-3%	-1%	18µM*	-4%	16µM*
CN(c1cccc(NC(=O)CN(c2ccc(Cl)c(Cl)c2)S(=O)(=O)c2ccccc2)c1)S(C)(=O)=O	0	16µM*	-22%	u	-29%	21µM*
Cc1ccc(C)c(NC(=O)Cn2cc(C(=O)C3CC3)c3ccccc32)c1	7	-3%	-12%	u	-21%	u
SMILES	IL-1B inflam inh	ELG1 repair inh	HT1080-NT tox	DT40 TDP1 CPT	HT1080 IDH1KD tx	TDP1 cell noCPT
CCN1C[C@@H]2[C@@H]3C(=O)N(C)C(=O)[C@@H]3[C@](Cc3ccccc3)(C1=O)N2C(=O)c1ccc(Br)cc1	12	x	16%	-10%	12%	2%
COc1ccc(N2CCN(C(=O)CCc3c(C)nc4c(-c5ccccc5)c(C)nn4c3C)CC2)cc1	x	x	x	23µM*	x	18µM*
CCCC(=O)N1CCN(c2ccc(NC(=O)c3ccc4c(c3)OCCO4)cc2)CC1	-9	u	6%	-27%	2%	-27%
N#Cc1cccc(NC(=O)C2CCN(c3nc(-c4ccc(Cl)cc4)no3)CC2)c1	x	x	x	13µM*	x	16µM*
C[C@H]1CN([C@@H](C)CO)C(=O)CCCn2nncc2CO[C@@H]1CN(C)Cc1ccc(C(F)(F)F)cc1	51	x	7%	3%	-4%	-29%
Cc1cc(=O)[nH]c(N/N=C/c2ccc(-c3ccc([N+](=O)[O-])cc3)o2)n1	-5	9%	-16%	-19%	-20%	u
O=C(NNC(=O)c1c(O)c2ccccc2[nH]c1=O)c1ccccc1	0	-3%	5%	u	2%	-16%
Cc1cccc(C(=O)Nc2ccc(C(=O)c3ccncc3)cc2)c1	17	x	5%	u	4%	15µM*
O=C(Nc1ccc(-c2ccc(N3CCCCC3)nn2)cc1)c1ccco1	-13	u	-6%	u	-18%	26µM*
CC(C)N(C(=O)N1CCN(c2ccnc3cc(Cl)ccc23)CC1)C(C)C	-84*	u	-21%	12µM*	-21%	9.2µM*
